Compounds with a hit are over-represented: about 2.8% of the library has one in this group of screens.
PvdQ inh – blocks Pseudomonas aeruginosa PvdQ acylase activity; purified PvdQ acylase, fluorescence plate reader; inhibition, % at 10 µM; 340,000 tested, 0.063% active; AID 488965; in the data active = inhibition above about 30%, passing the limit was not always enough
PglD DTNB – inhibitors of Campylobacter jejuni PglD acetyltransferase; purified PglD enzyme, DTNB colorimetric CoA detection; inhibition, % at 12.5 µM; 360,000 tested, 0.098% active; in the data active = inhibition above about 16%, passing the limit was not always enough
dFosB activator – mouse delta FosB homodimer activation. purified delta FosB, TAMRA-CDK5 oligo fluorescence polarization; percent of positive-control signal above neutral wells. activation, % at 25 µM. 340,000 tested, 0.99% active. AID 493131;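 active = mean activation above about 17%, with every replicate also reaching it, limit read from the data, passing the limit was not always enough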
SIRT5 block – blocks human SIRT5 desuccinylation of peptide; Q9NXA8; Purified SirT5, succinyl-peptide AMC, trypsin-coupled fluorescence; inhibition, % at 15 µM; 330,000 tested, 1.1% active; in the data active = inhibition above about 15%
Target sequence (Q9NXA8 whole entry, looked up): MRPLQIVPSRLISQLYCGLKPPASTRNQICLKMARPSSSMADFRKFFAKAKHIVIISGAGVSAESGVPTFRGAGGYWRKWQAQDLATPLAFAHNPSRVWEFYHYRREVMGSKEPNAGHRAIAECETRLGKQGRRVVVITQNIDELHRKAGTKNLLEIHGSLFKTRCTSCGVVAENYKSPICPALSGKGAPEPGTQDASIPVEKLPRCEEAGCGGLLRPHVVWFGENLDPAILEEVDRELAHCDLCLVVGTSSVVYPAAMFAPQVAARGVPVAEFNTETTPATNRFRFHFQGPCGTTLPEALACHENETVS
CDK5 inh – blocks human CDK5/p35 kinase activity. Recombinant CDK5/p35, ADP-Glo luminescence, 60 min. inhibition, % at 10 µM. 330,000 tested, 0.01% active;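 active = highest replicate inhibition of at least 50% and at least 75% of replicates reaching 50%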
FGF22 binding – shifts melting point of recombinant human FGF22. Q9HCT0. 340,000 tested, 1.5% active. recombinant FGF22 thermal shift, SYPRO orange fluorescence; percent of sucrose octasulfate shift, DMSO zero. activity (Tm shift, normalised), % at 9.99 µM;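 active = mean Tm shift, scaled 0 neutral to 100 positive control, at about 1.3% or above, every replicate too, limit read from the data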
Target sequence (Q9HCT0 whole entry, looked up): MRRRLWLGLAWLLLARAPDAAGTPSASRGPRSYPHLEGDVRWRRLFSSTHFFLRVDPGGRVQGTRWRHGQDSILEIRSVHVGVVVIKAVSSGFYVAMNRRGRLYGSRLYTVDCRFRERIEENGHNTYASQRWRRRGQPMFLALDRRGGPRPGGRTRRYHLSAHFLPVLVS
Hits are given with their value.

How did COCC(=O)N1C[C@@H](C)[C@@H](OC)CN(C)C(=O)c2ccc(NC(=O)c3cc(C)on3)cc2OC[C@@H]1C do in these assays?
PglD DTNB: inactive; SIRT5 block: 34; FGF22 binding: inactive

What do the screens show for `O=C(CNC(=O)C1COc2ccccc2O1)N/N=C\c1ccc(Br)cc1` (stereo not drawn)?
PvdQ inh: inactive; PglD DTNB: inactive; dFosB activator: inactive; SIRT5 block: 22.7; FGF22 binding: inactive

Results for COc1ccc(NC(=O)N(C)C[C@@H]2Oc3c(NC(=O)C4CC4)cccc3C(=O)N([C@@H](C)CO)C[C@H]2C)cc1 ?
PglD DTNB: inactive; SIRT5 block: inactive; FGF22 binding: inactive

How did Cc1ccc(S(=O)(=O)N(C)C[C@@H]2OCCCC[C@@H](C)Oc3ccc(NS(=O)(=O)c4ccc(Cl)cc4)cc3C(=O)N([C@@H](C)CO)C[C@@H]2C)cc1 do in these assays?
PglD DTNB: inactive; SIRT5 block: inactive; FGF22 binding: inactive

Results for COCC#Cc1ccc2c(c1)O[C@@H](CN(C)Cc1ccccc1)[C@@H](C)CN([C@@H](C)CO)S2(=O)=O ?
PglD DTNB: inactive; SIRT5 block: inactive; FGF22 binding: inactive

Results for COc1ccc(-c2nnn(CC(=O)N(CCO)C(C(=O)NC3CCCC3)c3ccncc3)n2)cc1 (stereo not drawn) ?
PvdQ inh: inactive; dFosB activator: inactive; SIRT5 block: inactive; CDK5 inh: inactive; FGF22 binding: 43

Results for C/C=C/c1ccc([C@H]2[C@@H](CO)N(C(=O)CC)[C@@H]2CN(C)C(=O)NC(C)C)cc1 ?
SIRT5 block: 18

How did O=C(COC(=O)CNC(=O)c1ccc(Cl)cc1Cl)NC1CC1 do in these assays?
PvdQ inh: inactive; PglD DTNB: inactive; dFosB activator: inactive; CDK5 inh: inactive; FGF22 binding: 43

What do the screens show for `CN1C(=O)c2cc(NC(=O)c3cccs3)ccc2OC[C@H]2O[C@H](CC(=O)NCC(F)(F)F)CC[C@H]21`?
PglD DTNB: inactive; SIRT5 block: inactive; FGF22 binding: inactive

What do the screens show for `C[C@@H]1CN([C@@H](C)CO)C(=O)c2cccc(NC(=O)C3CC3)c2O[C@H]1CN(C)Cc1ccc(C(F)(F)F)cc1`?
PglD DTNB: inactive; SIRT5 block: inactive; FGF22 binding: inactive

Results for C[C@H](CO)N1C[C@H](C)[C@H](CN(C)S(=O)(=O)c2ccc(C#N)cc2)Oc2ncc(C#Cc3ccc(C(F)(F)F)cc3)cc2C1=O ?
SIRT5 block: 27

What do the screens show for `COc1ccc(NC(=O)Nc2ccc3c(c2)C(=O)N([C@H](C)CO)C[C@@H](C)[C@H](CN(C)S(=O)(=O)c2ccc(OC)cc2)O3)cc1`?
PglD DTNB: inactive; SIRT5 block: inactive; FGF22 binding: inactive

How did COc1ccccc1-c1cccc(-c2nc(C(=O)N3CCOCC3)cc3c2[C@H](CCO)N([S@@](=O)C(C)(C)C)C3)c1 do in these assays?
PglD DTNB: inactive; SIRT5 block: inactive; FGF22 binding: inactive

Results for COc1ccccc1-c1ccc2c(c1)O[C@@H](CN(C)CC1CCOCC1)[C@H](C)CN([C@H](C)CO)S2(=O)=O ?
PglD DTNB: inactive; SIRT5 block: 16.1; FGF22 binding: inactive

Results for CC12CC(O)C3C(CCC4=CC(=O)CCC43C)C1CCC2=CCO (stereo not drawn) ?
PvdQ inh: inactive; dFosB activator: inactive; CDK5 inh: inactive; FGF22 binding: 43.0

How did CC12CCCC(C(C#N)C(N)=O)(C1)NC(=O)C2C#N (stereo not drawn) do in these assays?
PvdQ inh: inactive; PglD DTNB: inactive; dFosB activator: inactive; SIRT5 block: 20; CDK5 inh: inactive; FGF22 binding: inactive

What do the screens show for `COc1ccc2c3c(n(C)c2c1)[C@@H](CO)N(C(=O)C1CCCC1)CC31CCN(CC2CCCC2)CC1`?
SIRT5 block: inactive; FGF22 binding: inactive

Results for CCCN1CCc2c(sc(NC(=O)c3ccc(S(=O)(=O)N(C)c4ccccc4)cc3)c2C(N)=O)C1 ?
PvdQ inh: inactive; PglD DTNB: inactive; dFosB activator: 42; SIRT5 block: inactive; CDK5 inh: inactive

What do the screens show for `CC=Cc1ccc2n(c1=O)C[C@@H]1[C@@H](CO)[C@H](C(=O)NCC3CC3)N(C(=O)C3CCOCC3)[C@H]21` (mixture of isomers)?
PglD DTNB: inactive; SIRT5 block: inactive; FGF22 binding: inactive

How did COc1cc(C(=O)N(Cc2cccnc2)Cc2cc3cc4c(cc3[nH]c2=O)OCCO4)cc(OC)c1OC do in these assays?
PvdQ inh: inactive; PglD DTNB: inactive; dFosB activator: inactive; CDK5 inh: inactive

What do the screens show for `CCCCCN=C(N)N/N=C/c1c[nH]c2ccc(OC)cc12`?
PvdQ inh: inactive; PglD DTNB: inactive; dFosB activator: 18; SIRT5 block: inactive; CDK5 inh: inactive; FGF22 binding: inactive

Results for O=C(NN=Cc1ccc2c(c1)OCO2)C1CC1 ?
PvdQ inh: inactive; PglD DTNB: inactive; dFosB activator: inactive; CDK5 inh: inactive; FGF22 binding: 43

What do the screens show for `COC(=O)[C@]12CCCCC=C1N(Cc1cccc3ccccc13)C(=O)[C@H](CC(=O)NCC1CCCCC1)C2`?
SIRT5 block: 22

Results for CCO[C@H]1OC(C(=O)O)=C[C@@H](C)[C@@H]1CCCO ?
PvdQ inh: inactive; PglD DTNB: inactive; dFosB activator: inactive; SIRT5 block: inactive; CDK5 inh: inactive; FGF22 binding: inactive

Results for Cc1cccc(S(=O)(=O)N[C@H]2CC[C@@H](CCn3cc(-c4ccccn4)nn3)O[C@@H]2CO)c1 ?
PglD DTNB: inactive; SIRT5 block: inactive; FGF22 binding: inactive

How did CN(C)S(=O)(=O)c1ccc(C(=O)Nc2nnc(-c3ccco3)o2)cc1 do in these assays?
PvdQ inh: inactive; PglD DTNB: inactive; dFosB activator: inactive; SIRT5 block: 16; CDK5 inh: inactive; FGF22 binding: inactive

Results for COc1cc(/C=C2\C(=N)N3N=C(S(C)(=O)=O)SC3=NC2=O)ccc1OCCOc1ccccc1C ?
PvdQ inh: inactive; PglD DTNB: inactive; dFosB activator: inactive; SIRT5 block: 33; CDK5 inh: inactive; FGF22 binding: inactive

What do the screens show for `COc1ccc(S(=O)(=O)N2CCOCC2)cc1NC(=O)CSc1nc(C)c(C)c(C)n1`?
PvdQ inh: inactive; PglD DTNB: inactive; dFosB activator: inactive; CDK5 inh: inactive; FGF22 binding: inactive

Results for COc1ccc(-c2cnc3c(c2)C(=O)N([C@H](C)CO)C[C@H](C)[C@H](CN(C)Cc2ccc(C(=O)O)cc2)O3)cc1 ?
PglD DTNB: inactive; SIRT5 block: inactive; FGF22 binding: inactive

What do the screens show for `O=C(c1ccc2c(=O)n(Cc3ccc(Cl)cc3)c(=S)[nH]c2c1)N1CCCC1`?
PvdQ inh: inactive; PglD DTNB: inactive; dFosB activator: inactive; SIRT5 block: inactive; FGF22 binding: inactive
